The values that follow come from article PMC5540273 (PLoS ONE, 2017).

Conditions in all cases: concentration: 1 μM, replicates: in singlicate; n = 1
The subject of test [1] is T1, BIKE.
T1 construct: gene BMP2K

Test [2] relates to BLK.
The test system of test [3] is BMPR1A.
Test [4] has as its system BMPR1B.
In test [5] the test system is BMPR2.
Test [6] deals with BMX.
Test [7] has as its system BRAF.
The test system of test [8] is T2, BRK.
T2 construct: gene PTK6

Test [9] relates to BRSK1.
The subject of test [10] is BRSK2.
Test [11] relates to BTK.
The subject of test [12] is BUB1.
The subject of test [13] is CAMK1B.
Test [14] relates to CAMK1D.
Test [15] concerns CAMK1G.
The test system of test [16] is CAMK1.
The subject of test [17] is CAMK2A.
Test [18] relates to CAMK2B.
For test [19], the system named is CAMK2D.
In test [20] the test system is CAMK2G.

Molecules are shown by their SMILES.
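Also: KINOMEscan kinase panel screen.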

For the molecule `O=C(Nc1n[nH]c2cc(-c3ccsc3)ccc12)C1CC1` [SB-732932], the “%Inh” value in test [1] is 54%; in test [2], 0%; in test [3], 27%; in test [4], 22%; in test [5], 32%; in test [6] it was 15%. For the same molecule, the “%Inh” value in test [7] is recorded as 9%; in [8] it was 0%; in [9] it was 59%; in test [10], 61%; in [11], 10%; in [12], 20%. Besides, the “%Inh” value amounted to 2% in test [13]; 0% in [14]; 23% in [15]; 30% in [16]; 20% in test [17]; 11% in [18]. Besides, the “%Inh” value is 12% in test [19] and 15% in test [20].
Consider `FC(F)(F)c1ccccc1-c1cc(-c2c[nH]nc2-c2ccccn2)ccn1` [GW679396], for which the “%Inh” value in test [1] is reported as 24%; in test [2] it was 1%; in test [3] it was 13%; in test [4], 0%; in test [5] it was 7%; in test [6], 0%. For the same molecule, the “%Inh” value was determined as 0% in test [7]; 20% in test [8]; 0% in test [9]; 0% in [10]; 0% in test [11]; 0% in [12]. Besides, the “%Inh” value was found to be 29% in test [13]; 12% in test [14]; 8% in [15]; 21% in test [16]; 0% in test [17]; 0% in test [18]. Further, the “%Inh” value was determined as 9% in test [19] and 29% in test [20].
On to `Nc1nccc(-c2c(-c3ccc(F)cc3)ncn2C2CCN(Cc3ccccc3)CC2)n1` [SB-219980], for which the “%Inh” value in test [1] came to 0%; in test [2] it was 0%; in [3], 0%; in test [4], 2%; in test [5], 0%; in test [6] it was 0%. Besides, the “%Inh” value in test [7] was found to be 0%; in test [8] it was 0%; in [9] it was 0%; in test [10], 0%; in [11], 0%; in test [12], 38%. Moreover, the “%Inh” value in [13] stood at 56%; in [14], 0%; in test [15], 0%; in test [16] it was 12%; in test [17], 0%; in [18], 0%. In addition, the “%Inh” value in test [19] and in [20] was 0% in each case.
As for `CS(=O)(=O)CCNCc1nc(-c2ccc3ncnc(Nc4ccc(OCc5ccccc5)c(Cl)c4)c3c2)cs1.Cl` [GW582764], the “%Inh” value in test [1] stood at 0%; in [2] it was 48%; in test [3] it was 0%; in [4] it was 0%; in [5], 15%; in test [6] it was 0%. The “%Inh” value is given as 2% in test [7]; 3% in test [8]; 0% in test [9]; 0% in [10]; 35% in test [11]; 62% in test [12]. Besides, the “%Inh” value was found to be 4% in test [13]; 3% in test [14]; 0% in test [15]; 9% in [16]; 0% in test [17]; 0% in [18]. The “%Inh” value in [19] is reported as 1%; in test [20], 18%.
Take `Cn1cncc1C(=O)NC1CCN(c2ccnc(Nc3ccc(F)cc3)n2)C1` (stereo not shown) [GSK1379717]: the “%Inh” value in [1] turned out to be 7%; in [2], 0%; in test [3], 5%; in test [4], 0%; in [5], 6%; in test [6], 0%. In addition, the “%Inh” value in test [7] stood at 0%; in [8], 0%; in test [9], 1%; in [10], 0%; in [11], 0%; in test [12] it was 32%. Also, the “%Inh” value in [13] came to 0%; in test [14] it was 22%; in test [15], 12%; in test [16] it was 16%; in [17], 0%; in [18], 0%. In addition, the “%Inh” value stood at 24% in test [19] and 32% in [20].
In the case of `CCn1c(-c2c(N)noc2C)nc2cnccc21` [SB-737856], the “%Inh” value in [1] is 22%; in test [2], 0%; in test [3], 0%; in [4] it was 0%; in test [5], 3%; in test [6] it was 0%. Further, the “%Inh” value worked out at 0% in test [7]; 0% in test [8]; 6% in test [9]; 0% in test [10]; 0% in test [11]; 20% in test [12]. In addition, the “%Inh” value in [13], in test [14], in test [15], in test [16], in test [17] and in test [18] was 0% each time. Moreover, the “%Inh” value in [19] and in test [20] was 0% throughout.
As to `CC(=O)c1c(C)c2cnc(Nc3ccn(C)n3)nc2n(C2CCCC2)c1=O`, the “%Inh” value is reported as 22% in [1]; 0% in test [2]; 0% in test [3]; 0% in test [4]; 0% in test [5]; 0% in test [6]. The “%Inh” value in test [7] came out at 3%; in test [8] it was 8%; in [9], 0%; in test [10] it was 0%; in test [11], 0%; in test [12] it was 2%. Also, the “%Inh” value in test [13] is listed as 8%; in test [14], 0%; in test [15], 1%; in test [16] it was 0%; in test [17] it was 0%; in test [18] it was 0%. In addition, the “%Inh” value in [19] was determined as 13%; in test [20] it was 9%.
With `Cc1ccc(NC(=O)Nc2ccc(Cl)c(C(F)(F)F)c2)cc1-c1ccc(C(=O)Nc2ccncc2)cc1` [GSK1398470], the “%Inh” value in [1] amounted to 8%; in test [2], 7%; in test [3] it was 6%; in test [4], 0%; in test [5] it was 0%; in [6], 21%. Besides, the “%Inh” value in test [7] turned out to be 73%; in [8], 29%; in test [9], 7%; in test [10] it was 0%; in test [11], 0%; in [12], 9%. The “%Inh” value in test [13] is 2%; in [14], 15%; in test [15], 12%; in [16], 17%; in [17], 0%; in [18], 4%. Moreover, the “%Inh” value is on record as 13% in [19] and 25% in test [20].
